# Assay results from PubChem BioAssay AID1850 (Southern Research Specialized Biocontainment Screening …, 2009).
# About 1,000 (0.32%) of roughly 310,000 compounds were called active. These entries were drawn from the full list. Results with a measured potency or affinity are listed apart. A number with no mark means an inactive call. How the calls were made is not given here.
# Assay: Inhibition of PhoP regulon, Salmonella typhi GFP reporter cells, confirmation, 4 h (AID 1850);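 further: 0% = induced wells with vehicle and 100% = uninduced wells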
# Conditions: Salmonella Typhi PhoP-promoter GFP reporter, fluorescence, at 50 µM, hits give high values
row,SMILES,inhibition [%]
1,CCOC(=O)c1ccc(NC(=S)NCc2ccccc2)cc1,4.39
2,Cc1ccc(S(=O)(=O)N2CCN(S(=O)(=O)c3cccs3)CC2)cc1,-0.13
3,CCOc1ccc(NC(=O)CSc2nnc(-c3ccncc3)n2CC2CCCO2)cc1 (centres undefined),-0.03
4,CCNC(=O)NCCNC(=O)c1cc(OCC(F)(F)F)ccc1OCC(F)(F)F,1.77
5,O=C(c1ccc(-n2cncn2)c([N+](=O)[O-])c1)N1CCN(S(=O)(=O)c2ccc(F)c(F)c2)CC1,9.27
6,Cc1ccc(C(=O)NNC(=S)NC(=O)c2ccco2)cc1,-11.8
7,C=C(C)CNC(=S)NNC(=O)c1ccc(Br)cc1,-8.67
8,CCCOc1ccc(C(=O)NNC(=S)NC(=O)c2cccs2)cc1,19.7
9,O=C(NNC(=S)NC(=O)c1ccc(Br)cc1)c1ccc([N+](=O)[O-])cc1,0.22
10,COc1ccc(C(=O)NNC(=S)NC(=O)c2ccco2)cc1,5.07
11,CCC(=O)NC(=S)NNC(=O)c1ccc(OC)cc1,18.2
12,CCCCC(=O)NC(=S)NNC(=O)c1ccc(OC)cc1,-8.34
13,CCCOc1ccc(C(=O)NNC(=S)NC(=O)c2ccccc2)cc1,2.22
14,O=C(Nc1nc(-c2ccccc2Cl)cs1)c1cccnc1,3.73
15,CC(C)(C)c1cc(OC(=O)c2ccccc2F)ccc1O,-1
16,CC(=O)NC(=S)Nc1cc(C(F)(F)F)ccc1N1CCOCC1,-8.24
17,CCC1(C)SC(NC(C)=O)=NN1C(C)=O (centres undefined),-7.92
18,Cc1cc(=O)[nH]c(N/N=C/c2cccc(Br)c2)n1,5.33
19,Cc1onc(-c2ccccc2)c1C(=O)OCC(=O)N(CC(C)C)c1c(N)n(Cc2ccccc2)c(=O)[nH]c1=O,0.02
20,Cc1ccsc1C1CC(=O)Nc2ccccc2S1 (centres undefined),3.75

row,SMILES,inhibition [%]
1,CCN(CC(=O)NCc1ccc(Cl)cc1)C(=O)CCc1ccccc1,8.65
2,c1ccc(CN2CCN(C(c3ccccc3)c3nnnn3Cc3ccccc3)CC2)cc1 (centres undefined),-8.11
3,COc1cc(N)c(Cl)cc1C(=O)OCC(=O)N1CCCC1,-3.7
4,C=CCNC(=S)NNC(=O)c1ccc(OCCC)cc1,0.33
5,CCC(=O)NC(=S)NNC(=O)c1ccc(O)cc1,-2.12
6,CSc1ncccc1C(=O)N1CCCC(C(=O)c2ccc3ccccc3c2)C1 (centres undefined),0.25
7,Cc1cc(C(C)(C)C)ccc1OCCOCCN1CCCC1,-9.74
8,Cc1cc(C(C)(C)C)ccc1OCCN(C)C,-2.78
9,CC(C)(C)c1ccc(OCCNCc2ccccc2)cc1,3.96
10,C[N+](C)(CCOc1ccccc1)Cc1ccccc1 (tested in a mixture with another compound),-4.3
11,N/C(=N/[N+](=O)[O-])N1CCN(C(=O)c2ccc(Cl)cc2)CC1,9.05
12,O=C(NC1CCS(=O)(=O)C1)c1ccc(-c2ccc(Br)cc2)o1 (centres undefined),-6.5
13,O=C(NCCc1ccccc1Cl)c1ccc2nc3ccccc3c(=O)n2c1,-1.95
14,O=[N+]([O-])c1ccc(Sc2cccc3cccnc23)cc1,-0.7
15,CCOC(=O)COc1cc([N+](=O)[O-])cc2cccnc12,1.87
16,NC(N)=NC(=S)Nc1ccc(Cl)cc1,18.1
17,CC(C)N=C(N)N=C(N)Nc1ccc(Cl)cc1,28.9
18,COc1ccc(C(=O)N/C(=C\c2ccco2)C(=O)NC2CCS(=O)(=O)C2)cc1 (centres undefined),-6.19
19,COc1cccc(C(=O)Nc2nnc(-c3cccs3)o2)c1,17.3
20,O=C(Nc1nnc(-c2cccs2)o1)c1ccco1,9.01

row,SMILES,inhibition [%]
1,O=C(Nc1nnc(C2=COCCO2)o1)c1cccc(C(F)(F)F)c1,-4.95
2,CN(C)S(=O)(=O)c1ccc(C(=O)Nc2nnc(-c3cccs3)o2)cc1,-4
3,N#Cc1ccc(C(=O)Nc2nnc(-c3cccs3)o2)cc1,21.1
4,O=C(Nc1nnc(-c2cccs2)s1)c1cccc(F)c1,-2.5
5,Cc1cc(C(=O)COC(=O)c2nc3nccc(C)n3n2)c(C)n1CC1CCCO1 (centres undefined),-1.82
6,COCCn1c(CCC(=O)O)ccc1-c1cccs1,3.14
7,O=C(O)c1ccccc1-n1c(-c2ccccc2)cc2c1CCCC2=O,-1.82
8,CC(C)CC1Nc2ccc(C(=O)NCc3ccc4c(c3)OCO4)cc2NC1=O (centres undefined),1.92
9,Cc1nccn1Cc1ccccc1,9.82
10,COc1ccc(Cl)cc1NC(=S)NCCc1ccc(S(N)(=O)=O)cc1,1.57
11,CN(Cc1ccccc1)C(=O)c1cccnc1,-2.03
12,CCOC(=O)c1ccc(NC(=O)c2cn(-c3ccccc3)nc2-c2ccncc2)cc1,3.68
13,CN(C)[C@@H]1C(=O)C(C(N)=O)=C(O)[C@@]2(O)C(=O)C3=C(O)c4c(O)cccc4[C@@](C)(O)[C@H]3[C@H](O)[C@@H]12,5.02
14,CN(C)[C@@H]1C(=O)C(C(N)=O)=C(O)[C@@]2(O)C(=O)C3=C(O)c4c(O)cccc4[C@@](C)(O)[C@H]3C[C@@H]12,-2.82
15,CN(C)[C@@H]1C(=O)C(C(=O)NCN2CCCC2)=C(O)[C@@]2(O)C(=O)C3=C(O)c4c(O)cccc4[C@@](C)(O)C3CC12 (some centres undefined),-8.43
16,CN(C)[C@@H]1C(=O)C(C(N)=O)=C(O)[C@@]2(O)C(=O)C3=C(O)c4c(O)ccc(Cl)c4[C@@](C)(O)[C@H]3C[C@@H]12,4.13
17,COC(=O)C1=C(C)N(Cc2ccco2)C(=O)N[C@H]1c1ccccc1,-5.63
18,Cc1cccc(OCc2nnc(SCC(=O)c3ccccc3)o2)c1,5.39
19,O=C(c1ccc(-n2cncn2)c([N+](=O)[O-])c1)N1CCN(S(=O)(=O)c2c(F)cccc2F)CC1,-3.76
